The whole screen tested about 5,500 compounds, of which about 2,000 (36%) were called active. Another 18% or so got no clear call; they are omitted. Rule as the data show it: active = normalized growth mostly below about 0.91 (no sharp cut-off); inconclusive = no clear call, values can overlap the other calls; inactive = mostly above about 0.92. Some of the results follow.
Experiment: chemical genetic growth profiling, strain panel (AID 1159580);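 also: tested at 20 µM; growth read once vehicle control cultures reached saturation at 30 °C; 1 = growth at the plate median or of vehicle wells; lower values mean less growth of the strain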
Details: S. cerevisiae deletion strains, growth OD

Measured: normalized growth

COC(=O)C(C)(N)Cc1ccc(O)cc1 (centres undefined)
inactive: locus YAL013W, strain DEP1, active compounds read low 0.991 | locus YAL040C, strain CLN3, active compounds read low 0.987 | locus YCL061C, strain MRC1 (second series), active compounds read low 1.01 | locus YDR363W, strain ESC2, active compounds read low 0.966 | locus YER002W, strain NOP16, active compounds read low 1.01 | locus YGR078C, strain PAC10, active compounds read low 0.976 | locus YMR307W, strain GAS1, active compounds read low 0.974 | locus YNL153C, strain GIM3, active compounds read low 1.03 | locus YNL175C, strain NOP13, active compounds read low 0.996 | locus YNL197C, strain WHI3, active compounds read low 0.99 | locus YNL224C, strain SQS1, active compounds read low 0.997 | locus YOR083W, strain WHI5 (second series), active compounds read low 1.01 | locus YPL055C, strain LGE1, active compounds read low 0.988 | locus YPL241C, strain CIN2, active compounds read low 1.01
